Hit rate of the full screen: of about 310,000 compounds, about 14,000 (4.5%) showed an effect of 50% or more. The effect is printed as a negative number. Shown is part of a subset that was picked to be rich in strong results.
target: human ether-à-go-go-related gene (hERG) potassium channel (human, UniProt Q12809); assay: primary screen, population patch clamp on CHO cells stably expressing hERG; higher = less effect of the substance
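Also: peak tail current of the secondary pulse compared with the same well before compound.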

human ether-à-go-go-related gene (hERG) potassium channel, sequence (Q12809 whole entry, looked up): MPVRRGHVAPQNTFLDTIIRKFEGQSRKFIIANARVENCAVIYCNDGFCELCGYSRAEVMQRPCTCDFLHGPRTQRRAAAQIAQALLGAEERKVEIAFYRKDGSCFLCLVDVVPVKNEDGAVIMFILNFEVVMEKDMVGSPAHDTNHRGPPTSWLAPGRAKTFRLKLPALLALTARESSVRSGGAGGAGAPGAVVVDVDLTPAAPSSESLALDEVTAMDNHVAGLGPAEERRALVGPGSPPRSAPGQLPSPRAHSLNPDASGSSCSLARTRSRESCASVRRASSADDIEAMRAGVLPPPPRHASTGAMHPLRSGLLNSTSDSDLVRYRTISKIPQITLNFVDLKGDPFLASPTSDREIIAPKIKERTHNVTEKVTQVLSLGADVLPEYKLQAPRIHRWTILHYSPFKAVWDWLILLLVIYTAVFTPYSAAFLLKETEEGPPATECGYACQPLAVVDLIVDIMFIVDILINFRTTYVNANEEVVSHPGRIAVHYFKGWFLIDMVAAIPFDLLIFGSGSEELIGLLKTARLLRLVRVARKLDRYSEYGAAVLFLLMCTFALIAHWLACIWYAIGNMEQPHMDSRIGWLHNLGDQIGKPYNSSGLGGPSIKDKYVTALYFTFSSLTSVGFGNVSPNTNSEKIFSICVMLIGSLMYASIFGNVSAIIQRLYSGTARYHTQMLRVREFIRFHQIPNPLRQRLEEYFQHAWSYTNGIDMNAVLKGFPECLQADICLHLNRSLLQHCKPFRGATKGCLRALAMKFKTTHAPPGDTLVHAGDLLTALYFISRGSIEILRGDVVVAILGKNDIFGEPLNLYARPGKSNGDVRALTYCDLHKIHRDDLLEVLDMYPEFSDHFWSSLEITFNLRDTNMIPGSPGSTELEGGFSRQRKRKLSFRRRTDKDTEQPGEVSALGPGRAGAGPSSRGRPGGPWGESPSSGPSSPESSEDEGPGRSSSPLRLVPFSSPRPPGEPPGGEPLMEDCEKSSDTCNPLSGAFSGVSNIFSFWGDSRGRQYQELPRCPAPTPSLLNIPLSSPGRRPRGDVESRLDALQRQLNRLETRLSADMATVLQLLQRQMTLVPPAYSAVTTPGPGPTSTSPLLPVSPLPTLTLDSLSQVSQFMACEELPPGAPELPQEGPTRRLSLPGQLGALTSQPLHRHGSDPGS

Compound	hERG current change (%, negative = inhibition) at 10uM [%]
C#CCOCCOCCOCCNc1nc(N2CCN(C(=O)CCCCCCCCCCNC(=O)[C@H](CO)n3cc(CCCSC)nn3)CC2)nc(N2CCN(C(=O)CCCCCCCCCCNC(=O)[C@@H]([C@H](C)O)n3cc(C)nn3)CC2)n1	8.18
CCCc1oc(C(=O)O)cc1CN.Cl	5.96
Cc1ccc(Cn2nnc3c(=O)[nH]c(C4CCN(S(=O)(=O)c5ccccc5F)CC4)nc32)cc1	-19
CC(=O)Oc1ccc(C(=O)Nc2cccc(-c3nnc(-c4ccco4)o3)c2)cc1	0.775
CN1CCN(C(=O)/C(=C/c2ccc(F)cc2)NC(=O)c2ccccc2)CC1	-77.8
CCOC(=O)c1cnc2ccc(C(=O)OC)cc2c1NCCc1ccc(OC)c(OC)c1	-3.95
Cc1ccc(S(=O)(=O)/C(C#N)=C/c2c(N3CCC(C(N)=O)CC3)nc3c(C)cccn3c2=O)cc1	-71.4
Cc1ccc(C(=O)OCC(=O)Nc2ccc(F)c(Cl)c2)o1	17
COc1cc(OC)cc(-c2nc3ccccc3c(=O)n2OC(=O)c2ccccc2C)c1	10.6
Cc1c(C(=O)N2CC(C)OC(C)C2)sc2nc(-c3ccc(F)cc3)cn12 (centres unmarked)	-38.4
CCN1CCN(C(c2ccccc2)c2sc3nc(C)nn3c2O)CC1 (centres unmarked)	-9.32
Cc1cccc(C)c1NC(=O)CCCSc1nnc(-c2ccc(Cl)cc2)n1-c1ccccc1	-3.49
CC1CCC(N2CCN(c3ccc([N+](=O)[O-])cc3)CC2)CC1 (centres unmarked)	-74.8
c1ccc(CCN2CN=C(Nc3nc4ccccc4s3)NC2)cc1	-1.49
COc1ccc(/C=N/NC(=O)c2ccc(Br)cc2)cc1CN1CCOCC1	-64.8
COc1ccc(CNCC(O)COCc2cccs2)cc1 (centres unmarked)	-60.8
CN1CCN(c2ccc(NC(=S)NC(=O)c3cccc4c(Cl)cccc34)cc2)CC1	0.63
CCC(C)(C)n1nnnc1C(c1ccc(C)cc1)N1CCN(C(=O)c2ccco2)CC1 (centres unmarked)	-45.8
Cc1c2cnn(CC(=O)N3CCC4(CC3)OCCO4)c(=O)c2c(C)n1Cc1ccccc1	-0.415
Cc1ccc(-c2noc(CCC(=O)NCC3CCN(Cc4cccc(C)c4)CC3)n2)cc1	-63.8

Compound	hERG current change (%, negative = inhibition) at 10uM [%]
CC(C)(C)OC(=O)N1CCC[C@H]1C(=O)Nc1ccc(Br)cc1	13.5
CCN(CC(=O)Nc1c(C(=O)OC)[nH]c2ccccc12)c1ccc2c(c1)OCO2	-17.4
COc1ccc(S(=O)(=O)N(CC(C)C)C2CCS(=O)(=O)C2)cc1OC (centres unmarked)	4.62
CC(=O)c1ccc(OCc2ccc(C(=O)c3ccccc3)cc2)cc1	0.433
CN1CCN(C(=O)c2ccccc2-c2nc(-c3ccccc3)no2)CC1	-25.5
CCOC(=O)CN1C(=N)N(c2nc(NC(C)C)nc(OC)n2)CC1=O	-13.1
O=C(NCCN1CCOCC1)c1sc2cc(Cl)ccc2c1Cl	-10.3
O=C1NC(c2ccc3c(c2)OCO3)Nc2ccccc21 (centres unmarked)	10.5
COc1cccc(NC(=O)N(Cc2cc3cc(C)cc(C)c3[nH]c2=O)CC2COCCO2)c1 (centres unmarked)	4.85
Cc1cccc(NC(=O)c2sc3nc4c(c(-c5cccs5)c3c2N)CN(C)CC4)c1	-51.6
CN(C)S(=O)(=O)c1cccc(NC(=S)N/N=C/C(c2ccccc2)c2ccccc2)c1	1.1
CCc1cccc(NC(=O)C2CCCN2S(=O)(=O)c2ccc3c(c2)n(C)c(=O)c(=O)n3C)c1 (centres unmarked)	-9.62
O=C(NCCCn1ccnc1)C1CCCN(S(=O)(=O)c2ccc(F)cc2)C1 (centres unmarked)	10.7
O=C(c1cccc(S(=O)(=O)N2CCCC2)c1)N(Cc1ccco1)C1CCS(=O)(=O)C1 (centres unmarked)	-21.8
CCOC(=O)c1ccc(Oc2coc3cc(O)ccc3c2=O)cc1	17.6
CC(=O)c1ccc(N2CCN(C(=O)C3CCN(S(=O)(=O)c4ccc(F)cc4)CC3)CC2)cc1	-52.6
COc1cccc(CC2(CO)CCCN(Cc3ccc(-c4ccco4)cc3)C2)c1 (centres unmarked)	-3.75
COc1cccc(N2CCN(S(=O)(=O)c3ccc(-n4cnnn4)cc3)CC2)c1	16.6
Cc1cc(C)c(C(=O)/C=C/c2ccc(C(C)C)cc2)c(=O)[nH]1	10
Cc1cccc2c1-c1sc(C(=O)N3CCCCC3)cc1CO2	-18.6

Compound	hERG current change (%, negative = inhibition) at 10uM [%]
Cc1[nH]n(-c2ccc([N+](=O)[O-])cc2)c(=O)c1/C=N/N1CCOCC1	0.128
COC(=O)c1c(NC(=O)CCN2CCOCC2)sc2c1CCCC2	-26
O=C1CN=C(c2ccc(Br)cc2)c2c(sc3c2CCCC3)N1CCN1CCCCC1	-64.4
Cc1cc(C(=O)N2CCN(Cc3ccc4c(c3)OCO4)CC2)on1	-4.02
COc1ccc(NC(=O)C2CCN(C(=O)c3ccc(OC)cc3)CC2)cc1	-72.2
C=CCOC(=O)/C(=C\c1ccccc1)NC(=O)c1ccco1	1.97
Cc1ccc(C(CNC(=O)Nc2ccc(Cl)cc2)N2CCN(C)CC2)cc1 (centres unmarked)	-76.8
CCO[C@@H]1OC(C(=O)N2CCN(C)CC2)=C[C@H](c2ccc(C(F)(F)F)cc2)[C@H]1CCCO	-1.51
CCOC(=O)c1c(NC(=O)COc2ccccc2)sc2c1CC(C)(C)NC2(C)C	14.3
CS(=O)(=O)NCCCNc1ccc(C(F)(F)F)cc1[N+](=O)[O-]	-35.1
Cc1cc(S(=O)(=O)NCC(c2ccc3c(c2)OCO3)N2CCOCC2)ccc1F (centres unmarked)	-20.7
COc1ccc(C2(CNS(=O)(=O)c3ccccc3)CCOCC2)cc1	-4.62
Cc1cccc(Nc2nc(-c3c(C)nc4ccccn34)cs2)c1	0.479
COc1ccc(/C=N/NC(=O)c2ccccc2OCc2ccccc2)c(OC)c1	-53.8
Fc1ccc(OCc2nc(-c3cccs3)no2)cc1	-9.58
Cc1cc(Cl)c(S(=O)(=O)NCc2ccncc2)cc1OCC(N)=O	1.62
CCc1ccccc1OCCCCN1CCCCC1.O=C(O)C(=O)O	-30
Cn1nc(C(=O)NC2CCCCC2)c2c1-c1ccccc1SC2	-3.08
CC(C)C(=O)Nc1ccc(Sc2ccc(F)cc2)cc1	-3.48
